From PubChem BioAssay come the findings set out here.

Structures are written as SMILES. Values without a mark were called inactive. No rule for the calls is given here.

The target of the assay is Pantothenate synthetase (Mycobacterium tuberculosis (strain ATCC 25618 / H37Rv)) (UniProt P9WIL5). The experiment in a line: Recombinant Mtb pantothenate synthetase (PanC) inhibitors, coupled enzyme, confirmatory (AID 375).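 Also: 0% = full reaction with vehicle and 100% = no enzyme background.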 The note with it: coupled enzyme assay; at 10 µM, active compounds read high.
Chain of Pantothenate synthetase (Mycobacterium tuberculosis (strain ATCC 25618 / H37Rv)) (P9WIL5 whole entry, looked up): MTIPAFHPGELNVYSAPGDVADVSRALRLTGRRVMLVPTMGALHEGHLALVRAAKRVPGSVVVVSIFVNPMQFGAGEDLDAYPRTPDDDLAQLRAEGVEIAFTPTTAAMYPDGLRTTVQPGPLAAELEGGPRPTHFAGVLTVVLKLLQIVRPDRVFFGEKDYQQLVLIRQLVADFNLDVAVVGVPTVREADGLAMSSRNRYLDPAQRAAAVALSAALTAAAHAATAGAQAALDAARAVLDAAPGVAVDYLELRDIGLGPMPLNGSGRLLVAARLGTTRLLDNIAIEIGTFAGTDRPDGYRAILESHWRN
`CNC(=O)CN(c1cc(C)ccc1OC)S(=O)(=O)c1ccc(C)cc1`: the inhibition (as a rule, the share of the control response that was lost under treatment) was 3%.

`Cc1ccc(-c2noc(COc3ccccc3C)n2)cc1`: the inhibition is 0%.

For `CCCOc1ccc2ccccc2c1/C=N/n1cnnc1`, the inhibition is 5%.

`O=C(CCSc1nc(-c2ccco2)cc(C(F)(F)F)n1)Nc1ccc2c(c1)OCO2`: the inhibition was 0%.

In the case of `CC1=C(C(N)=O)C(c2ccncc2)n2nc(-c3ccccc3Cl)nc2N1` (centres undefined), the inhibition was 0%.

With `CCOC(=O)C1CCN(Cc2ccc(OC)c(C)c2OC)CC1`, the inhibition is 0%.

Turning to `COc1ccc(Br)cc1S(=O)(=O)N1CC(C)OC(C)C1` (centres undefined), the inhibition is 7%.

As to `COc1cc(C(O)c2nc3ccccc3n2C)cc(OC)c1OC` (centres undefined), the inhibition is 0%.

As to `CCOc1ccc(NS(=O)(=O)c2cc(Cl)ccc2OC)cc1`, the inhibition was 4%.

For `COC(=O)c1ccc2c(=O)n(NC(C)=O)c(=S)[nH]c2c1`, the inhibition was 0%.

For `CCOC(=O)C(C)Sc1nnc(Cc2cc(=O)[nH]c(=O)[nH]2)n1-c1ccc(Cl)cc1` (centres undefined), the inhibition is 0%.

Take `Cc1ccc(-n2nc(-c3cccs3)cc2C(=O)NCC2CCCO2)c(C)c1` (centres undefined): the inhibition was 0%.

As to `CC(C)=CCCC(C)N(C=O)C(C)CCC=C(C)C` (centres undefined), the inhibition is 3%.

Consider `Cc1cc(Nc2ccccc2)n(-c2ccccc2)n1`, for which the inhibition is 3%.

As to `CN1Cc2c(N)cccc2C(c2ccccc2)C1` (centres undefined), the inhibition is 0%.

Take `CCc1cccc(NC(=O)C2CCCN(S(=O)(=O)c3c(C)[nH]c(=O)[nH]c3=O)C2)c1` (centres undefined): the inhibition is 4%.

As to `COc1ccc(C2CC(c3cccc(C)c3)n3ncnc3N2)cc1` (centres undefined), the inhibition is 0%.

Consider `CCCCCCNS(=O)(=O)c1ccc(Cl)s1`, for which the inhibition is 2%.

Turning to `COc1ccccc1N1CCN(C(=O)CSc2nc(-c3ccccc3)cc(=O)[nH]2)CC1`, the inhibition was 1%.

Turning to `O=C(Nc1ccc(-c2noc(-c3cccs3)n2)cc1)c1cccnc1`, the inhibition was 0%.

For the molecule `N#Cc1c(N)n(CCNC(=O)c2cccs2)c2nc3ccccc3nc12`, the inhibition is 9%.

For `O=C1OC(N2CCN(c3ccccn3)CC2)c2ccccc21` (centres undefined), the inhibition was 0%.

On to `O=C(Nc1c(-c2ccccc2)nc2ccccn12)c1ccco1`, for which the inhibition was 0%.

Turning to `C=CCOc1ccc(C2/C(=C(\O)c3c(C)[nH]c(C(=O)OC)c3C)C(=O)C(=O)N2CCN(C)C)cc1` (centres undefined), the inhibition was 0%.

In the case of `CCOC(=O)CSc1nnc(-c2ccc(S(=O)(=O)N3CCOCC3)cc2)n1-c1ccccc1`, the inhibition was 3%.

Regarding `COc1ccc(-c2nnc3sc(-c4c(OC)cccc4OC)nn23)cc1`, the inhibition is 6%.

Take `Cc1cccc(NC(=O)COc2ccc(Br)cc2)n1`: the inhibition is 0%.

Regarding `Cc1nnc(NC(=O)CSc2cn(CCNC(=O)c3ccccc3)c3ccccc23)s1`, the inhibition is 0%.

As to `CN(C)CCOC(c1ccccc1)c1ccccc1` (tested in a mixture with another compound), the inhibition is 0%.

In the case of `Brc1ccc(-c2nnc3sc(CN4CCC5(CC4)OCCO5)cn23)cc1`, the inhibition was 0%.

In the case of `O=C(CSc1nc2ccccc2c(=O)n1CCC(=O)N1CCCCC1)NCc1ccccc1`, the inhibition is 0%.

With `COCCNC(=O)C(c1ccc(C)o1)N(Cc1ccc(OC)cc1)C(=O)Cn1nnc2ccccc21` (centres undefined), the inhibition was 1%.

As to `O=C(NCC(=O)N(CCc1ccccc1)C(C(=O)NC1CCCC1)c1cccnc1)c1ccco1` (centres undefined), the inhibition was 3%.

In the case of `CCOC(=O)C(NC(=O)Nc1ccccc1)(OCC)C(F)(F)F` (centres undefined), the inhibition is 0%.

For the molecule `Cc1nn(Cc2ccc(C(=O)NC3CCCCC3)o2)c(C)c1Br`, the inhibition was 2%.

For `CCOC(=O)c1cnc(-n2cc(C)cn2)nc1Nc1ccccc1OC`, the inhibition is 0%.

Take `Cc1csc(NC(=O)CCCSc2nc3ccccc3s2)n1`: the inhibition is 0%.

Regarding `COc1cc2c(C#N)c(N3CCN(c4ccccc4OC)CC3)nc(N)c2c(N)n1`, the inhibition is 0%.

With `CCN1C(=O)c2cccc3c(NC(=O)c4ccc5c(c4)OCCO5)ccc1c23`, the inhibition is 0%.
